Where “and” joins values, the source holds several entries; their conditions need not be identical. Equal entries are not always repeated. Records with an inconclusive call do not appear. Where a call stands in place of a potency, no number is given. The source holds several records for some structures; these can differ, active in one and inactive in another. Calls of active or inactive are those of the source. Unless noted, calls follow the shape of the dose curve; as a rule, active = well fitted curve in the direction sought with a large enough effect in the repeat runs; inconclusive = weak or mixed curves; inactive = no such curve, though single readings can be large; an effect the other way counts as inactive or inconclusive.
What was measured:
[1] = Human pregnane X receptor (PXR) small molecule agonists, qHTS cell viability counter screen (AID 1346977); also: nearly all actives have a fitted effect of over 50% in size
Method in brief: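 Fluorescence read-out (CellTiter-Fluor) of viability in PXR-Luc HepG2 cells, multiplexed with the luciferase agonist read. Compounds in DMSO added after 5hr plating; 24hr total exposure at 37C, 5% CO2.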

[2] = Caspase-3/7 induction in HepG2 cells by small molecules, qHTS assay (AID 1346978); also: nearly all actives have a fitted effect of over 15% in size
Method in brief: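 Wild-type HepG2 cells (2,000/well) were settled 5 h at 37 C, 5% CO2, then exposed to compounds in DMSO for 17 h. Caspase-3/7 activity was read by luminescence 30 min after adding Caspase-Glo 3/7 reagent at room temperature.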

[3] = Caspase-3/7 induction in CHO-K1 cells by small molecules, qHTS cell viability counter screen (AID 1346979); also: nearly all actives have a fitted effect of over 35% in size
Method in brief: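 CHO-K1 wt, 1,500 cells/well; 5hr pre-incubation 37C/5% CO2; compound pin transfer (DMSO); 16hr exposure; CellTiter-Fluor added, 1hr, fluorescence read.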

[4] = Caspase-3/7 induction in CHO-K1 cells by small molecules, qHTS assay (AID 1346980); also: nearly all actives have a fitted effect of over 15% in size
Method in brief: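 Wild-type cells were seeded at 1,500 per well and settled 5 hr at 37 C, 5% CO2, then exposed to DMSO-dissolved compounds for 17 hr. Caspase-Glo 3/7 reagent was added, and luminescence was read after 30min at room temperature.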

[5] = Caspase-3/7 induction in HepG2 cells by small molecules, qHTS cell viability counter screen (AID 1346981); also: series mostly up to about 92 µM; nearly all actives have a fitted effect of over 30% in size
Method in brief: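 Steps: seed 2,000 HepG2 cells per well; incubate 5 hr at 37 C; pin-add compounds in DMSO; incubate 16 hr; add CellTiter-Fluor; after 1 hr at 37 C and 5% CO2, read fluorescence.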

[6] = target: Nuclear receptor subfamily 1 group I member 2 (Homo sapiens) (UniProt O75469); assay: Human pregnane X receptor (PXR) small molecule agonists, qHTS assay (AID 1346982); also: nearly all actives have a fitted effect of over 35% in size; also: potency is read from the fitted curve at half-maximal effect
Nuclear receptor subfamily 1 group I member 2 (Homo sapiens), sequence (O75469 whole entry, looked up): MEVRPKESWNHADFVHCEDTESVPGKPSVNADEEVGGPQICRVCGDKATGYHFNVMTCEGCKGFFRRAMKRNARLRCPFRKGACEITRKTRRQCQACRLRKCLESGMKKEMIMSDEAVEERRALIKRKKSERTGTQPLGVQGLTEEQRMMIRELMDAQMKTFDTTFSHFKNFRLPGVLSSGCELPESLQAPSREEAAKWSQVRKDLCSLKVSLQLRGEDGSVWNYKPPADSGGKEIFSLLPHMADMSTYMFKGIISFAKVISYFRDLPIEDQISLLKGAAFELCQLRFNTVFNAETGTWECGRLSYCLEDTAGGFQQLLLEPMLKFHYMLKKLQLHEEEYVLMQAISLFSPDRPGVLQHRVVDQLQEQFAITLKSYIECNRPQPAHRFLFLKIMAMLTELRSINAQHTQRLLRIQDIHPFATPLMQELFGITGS
Method in brief: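 Agonist mode qHTS: PXR-Luc HepG2 cells plated 5 hr before DMSO-dissolved compounds were pinned in, cultured 24 hr at 37 C, 5% CO2; ONE-Glo luminescence readout.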

[7] = target: Nuclear receptor subfamily 1 group I member 2 (Rattus norvegicus) (UniProt Q9R1A7); assay: Rat pregnane X receptor (rPXR) activation by small molecules, qHTS assay (AID 1346983); settings: rPXR luciferase reporter cells, One-Glo luminescence, 24 h; stronger effect = higher value; also: nearly all actives have a fitted effect of over 20% in size
Nuclear receptor subfamily 1 group I member 2 (Rattus norvegicus), sequence (Q9R1A7 whole entry, looked up): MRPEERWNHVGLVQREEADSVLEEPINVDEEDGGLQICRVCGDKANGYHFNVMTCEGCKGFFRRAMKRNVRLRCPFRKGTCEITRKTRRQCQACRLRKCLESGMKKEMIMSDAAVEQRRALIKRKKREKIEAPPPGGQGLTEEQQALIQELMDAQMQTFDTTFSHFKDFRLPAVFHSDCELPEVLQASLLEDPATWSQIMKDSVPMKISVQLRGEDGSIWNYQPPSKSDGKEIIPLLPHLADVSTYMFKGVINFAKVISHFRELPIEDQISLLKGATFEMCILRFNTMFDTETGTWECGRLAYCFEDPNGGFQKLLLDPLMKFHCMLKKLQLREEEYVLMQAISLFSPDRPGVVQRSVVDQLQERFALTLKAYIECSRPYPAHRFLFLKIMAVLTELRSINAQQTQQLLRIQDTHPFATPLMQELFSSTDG
Method in brief: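 Cell-based rPXR luciferase reporter assay, 2,000 cells per well, rested 5hr at 37 C before compound addition in DMSO, then 24 hr at 37 C. One-Glo reagent was added and luminescence read after 30 min at room temperature.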

[8] = target: Nuclear receptor subfamily 1 group I member 2 (Homo sapiens) (UniProt O75469); assay: CYP3A4 induction through human pregnane X receptor (PXR) by small molecules, qHTS assay (AID 1346984); also: nearly all actives have a fitted effect of over 40% in size
Method in brief: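 Steps: seed DPX-2 cells, 5 hr at 37C; pin-transfer compounds; 24 hr at 37C; add Luciferin-IPA (3uM final), 3 hr at 37C; add One-Glo, 30 min RT; read luminescence.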

[9] = target: Nuclear receptor subfamily 1 group I member 2 (Homo sapiens) (UniProt O75469); assay: Human pregnane X receptor (PXR) activation by small molecules, qHTS assay (AID 1346985); also: nearly all actives have a fitted effect of over 40% in size
Method in brief: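 DPX-2 cells (HepG2 co-transfected with a PXR response element and a CYP3A4-promoter luciferase construct) were seeded at 2,000 per well, rested 5 hr at 37C, then exposed to DMSO-dissolved compounds for 24 hr. Activation was read as luciferase luminescence.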

[10] = target: Cytochrome P450 2D6 (Homo sapiens) (UniProt P10635); assay: Cytochrome P450 Family 2 Subfamily D Member 6 (CYP2D6) small molecule antagonists: luciferase reporter qHTS assay (AID 1671196); also: nearly all actives have a fitted effect of over 50% in size; also: potency is read from the fitted curve at half-maximal effect
Cytochrome P450 2D6 (Homo sapiens), sequence (P10635 whole entry, looked up): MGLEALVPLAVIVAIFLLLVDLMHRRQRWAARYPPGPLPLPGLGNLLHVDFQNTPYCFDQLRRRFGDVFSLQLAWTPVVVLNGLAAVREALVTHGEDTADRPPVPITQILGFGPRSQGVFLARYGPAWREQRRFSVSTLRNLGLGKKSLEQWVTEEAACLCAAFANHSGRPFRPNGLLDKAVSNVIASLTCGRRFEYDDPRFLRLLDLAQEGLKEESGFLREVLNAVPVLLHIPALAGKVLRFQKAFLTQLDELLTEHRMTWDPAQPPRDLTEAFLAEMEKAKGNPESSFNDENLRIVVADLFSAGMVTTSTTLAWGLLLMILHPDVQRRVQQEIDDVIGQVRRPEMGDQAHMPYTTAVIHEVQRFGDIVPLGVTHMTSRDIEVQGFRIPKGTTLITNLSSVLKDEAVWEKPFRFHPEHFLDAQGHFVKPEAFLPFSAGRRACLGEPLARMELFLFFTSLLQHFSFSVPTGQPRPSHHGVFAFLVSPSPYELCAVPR
Method in brief: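 P450-Glo format: CYP2D6 converts a proluciferin substrate to luciferin in an NADPH-driven reaction lasting 1 h at room temperature. Light output, proportional to CYP2D6 activity, reflects interference by test chemicals.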

[11] = target: Cytochrome P450 2C9 (Homo sapiens) (UniProt P11712); assay: Cytochrome P450 Family 2 Subfamily C Member 9 (CYP2C9) small molecule antagonists: luciferase reporter qHTS assay (AID 1671198); also: nearly all actives have a fitted effect of over 50% in size; also: potency is read from the fitted curve at half-maximal effect
Cytochrome P450 2C9 (Homo sapiens), sequence (P11712 whole entry, looked up): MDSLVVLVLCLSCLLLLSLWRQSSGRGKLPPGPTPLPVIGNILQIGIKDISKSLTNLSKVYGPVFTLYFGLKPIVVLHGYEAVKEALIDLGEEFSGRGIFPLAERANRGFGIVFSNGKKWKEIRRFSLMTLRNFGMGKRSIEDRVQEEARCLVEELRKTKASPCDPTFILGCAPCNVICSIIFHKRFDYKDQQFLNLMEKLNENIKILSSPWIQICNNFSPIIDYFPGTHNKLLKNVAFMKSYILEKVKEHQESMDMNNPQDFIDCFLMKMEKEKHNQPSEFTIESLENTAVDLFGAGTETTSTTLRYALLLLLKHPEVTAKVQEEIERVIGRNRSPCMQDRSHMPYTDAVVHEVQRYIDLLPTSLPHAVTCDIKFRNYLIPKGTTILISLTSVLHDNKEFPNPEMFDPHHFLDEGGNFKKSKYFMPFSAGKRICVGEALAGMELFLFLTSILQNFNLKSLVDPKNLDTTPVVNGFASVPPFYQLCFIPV
Method in brief: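 CYP2C9 activity was measured with a P450-Glo proluciferin substrate. Enzyme–substrate mix was held with compound for 10 min at room temperature, then NADPH regeneration solution was added for 1 h at 37C. Luciferin product was read as luminescence.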

[12] = target: Cytochrome P450 1A2 (Homo sapiens) (UniProt P05177); assay: Cytochrome P450 Family 1 Subfamily A Member 2 (CYP1A2) small molecule antagonists: luciferase reporter qHTS assay (AID 1671199); also: nearly all actives have a fitted effect of over 50% in size; also: potency is read from the fitted curve at half-maximal effect
Cytochrome P450 1A2 (Homo sapiens), sequence (P05177 whole entry, looked up): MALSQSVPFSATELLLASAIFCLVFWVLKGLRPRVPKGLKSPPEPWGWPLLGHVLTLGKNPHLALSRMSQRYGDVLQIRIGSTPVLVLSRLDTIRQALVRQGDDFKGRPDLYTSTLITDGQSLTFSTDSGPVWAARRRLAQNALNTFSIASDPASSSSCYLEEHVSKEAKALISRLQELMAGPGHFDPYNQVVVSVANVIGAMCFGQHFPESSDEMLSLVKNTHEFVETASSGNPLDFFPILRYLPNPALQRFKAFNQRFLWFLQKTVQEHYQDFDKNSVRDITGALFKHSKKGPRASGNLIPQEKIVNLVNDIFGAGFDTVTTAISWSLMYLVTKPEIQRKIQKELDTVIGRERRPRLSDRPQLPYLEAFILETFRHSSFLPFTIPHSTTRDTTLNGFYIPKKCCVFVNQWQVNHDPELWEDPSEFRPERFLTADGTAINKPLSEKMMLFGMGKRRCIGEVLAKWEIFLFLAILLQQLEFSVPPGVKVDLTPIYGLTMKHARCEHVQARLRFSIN
Method in brief: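 Inhibition of CYP1A2 conversion of proluciferin to luciferin, detected by luminescence. Reaction run 1 h at room temperature with NADPH regeneration after brief compound preincubation.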

[13] = target: Voltage-gated inwardly rectifying potassium channel KCNH2 (Homo sapiens) (UniProt Q12809); assay: Human Ether-a-go-go-Related Gene (hERG) channel small molecule antagonists: fluorescence cell-based qHTS assay (AID 1671200)
Voltage-gated inwardly rectifying potassium channel KCNH2 (Homo sapiens), sequence (Q12809 whole entry, looked up): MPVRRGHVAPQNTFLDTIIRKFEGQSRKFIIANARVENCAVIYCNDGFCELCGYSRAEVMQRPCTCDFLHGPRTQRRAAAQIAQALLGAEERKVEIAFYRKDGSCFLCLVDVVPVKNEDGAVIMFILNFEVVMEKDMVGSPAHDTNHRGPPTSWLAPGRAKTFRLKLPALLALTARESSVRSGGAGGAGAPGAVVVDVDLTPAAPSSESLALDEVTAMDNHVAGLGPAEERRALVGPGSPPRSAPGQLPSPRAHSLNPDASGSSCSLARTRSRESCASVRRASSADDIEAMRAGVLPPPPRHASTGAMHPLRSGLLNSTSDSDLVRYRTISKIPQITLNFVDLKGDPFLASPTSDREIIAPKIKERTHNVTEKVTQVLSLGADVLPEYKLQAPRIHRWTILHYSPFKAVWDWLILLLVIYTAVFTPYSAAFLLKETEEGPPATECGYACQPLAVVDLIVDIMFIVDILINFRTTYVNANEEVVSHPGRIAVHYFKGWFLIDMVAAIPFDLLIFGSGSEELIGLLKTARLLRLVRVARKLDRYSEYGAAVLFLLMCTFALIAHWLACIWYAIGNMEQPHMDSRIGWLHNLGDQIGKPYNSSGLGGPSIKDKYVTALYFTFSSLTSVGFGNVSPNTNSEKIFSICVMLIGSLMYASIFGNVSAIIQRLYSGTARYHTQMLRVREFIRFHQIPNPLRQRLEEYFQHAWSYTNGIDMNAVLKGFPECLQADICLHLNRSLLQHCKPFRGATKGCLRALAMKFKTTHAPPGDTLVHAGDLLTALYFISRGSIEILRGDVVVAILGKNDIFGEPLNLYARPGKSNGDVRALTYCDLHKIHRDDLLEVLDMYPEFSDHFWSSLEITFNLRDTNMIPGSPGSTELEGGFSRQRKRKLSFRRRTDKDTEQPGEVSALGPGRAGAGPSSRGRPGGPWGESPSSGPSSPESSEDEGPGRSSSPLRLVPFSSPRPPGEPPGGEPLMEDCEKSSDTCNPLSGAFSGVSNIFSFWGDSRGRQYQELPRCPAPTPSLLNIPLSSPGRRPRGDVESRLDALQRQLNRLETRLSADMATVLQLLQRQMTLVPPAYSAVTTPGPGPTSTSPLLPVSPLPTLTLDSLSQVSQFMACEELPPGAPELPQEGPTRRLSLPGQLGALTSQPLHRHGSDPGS
Method in brief: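 Read-out: thallium influx as a surrogate for potassium, tracked as fluorescence (480 nm ex/540 nm em) every second for 2 min after Stimulus Buffer addition in dye-loaded hERG-U2OS cells.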

[14] = target: Thyrotropin-releasing hormone receptor (Homo sapiens) (UniProt P34981); assay: qHTS assay to identify small molecule agonists of the thyrotropin-releasing hormone receptor (TRHR) signaling pathway (AID 1346891; calls by dose curve;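 also: HEK293 cells expressing TRHR with calcium dye readout; series mostly up to about 58 µM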)
Thyrotropin-releasing hormone receptor (Homo sapiens), sequence (P34981 whole entry, looked up): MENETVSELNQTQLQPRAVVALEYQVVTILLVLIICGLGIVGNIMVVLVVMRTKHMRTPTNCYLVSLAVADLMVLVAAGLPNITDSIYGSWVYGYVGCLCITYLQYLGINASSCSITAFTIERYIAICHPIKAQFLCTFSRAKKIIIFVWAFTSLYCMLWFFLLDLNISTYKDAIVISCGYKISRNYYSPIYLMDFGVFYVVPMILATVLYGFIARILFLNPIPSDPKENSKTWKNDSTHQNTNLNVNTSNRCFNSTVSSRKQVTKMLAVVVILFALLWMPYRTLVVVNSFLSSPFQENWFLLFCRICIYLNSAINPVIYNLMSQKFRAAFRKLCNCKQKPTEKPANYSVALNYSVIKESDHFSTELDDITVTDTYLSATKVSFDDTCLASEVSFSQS
Method in brief: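 HEK293/TRHR cells, 1500 per well, 18 h 37 °C; Ca dye 2 h 37 °C; pin-tool compound addition (agonist mode); kinetic fluorescence 3 min, 1 s reads; 15 concentrations, triplicate.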

[15] = target: Cytochrome P450 2C19 (Homo sapiens) (UniProt P33261); assay: Cytochrome P450 Family 2 Subfamily C Member 19 (CYP2C19) small molecule antagonists: luciferase reporter qHTS assay (AID 1671197); also: nearly all actives have a fitted effect of over 65% in size; also: potency is read from the fitted curve at half-maximal effect
Cytochrome P450 2C19 (Homo sapiens), sequence (P33261 whole entry, looked up): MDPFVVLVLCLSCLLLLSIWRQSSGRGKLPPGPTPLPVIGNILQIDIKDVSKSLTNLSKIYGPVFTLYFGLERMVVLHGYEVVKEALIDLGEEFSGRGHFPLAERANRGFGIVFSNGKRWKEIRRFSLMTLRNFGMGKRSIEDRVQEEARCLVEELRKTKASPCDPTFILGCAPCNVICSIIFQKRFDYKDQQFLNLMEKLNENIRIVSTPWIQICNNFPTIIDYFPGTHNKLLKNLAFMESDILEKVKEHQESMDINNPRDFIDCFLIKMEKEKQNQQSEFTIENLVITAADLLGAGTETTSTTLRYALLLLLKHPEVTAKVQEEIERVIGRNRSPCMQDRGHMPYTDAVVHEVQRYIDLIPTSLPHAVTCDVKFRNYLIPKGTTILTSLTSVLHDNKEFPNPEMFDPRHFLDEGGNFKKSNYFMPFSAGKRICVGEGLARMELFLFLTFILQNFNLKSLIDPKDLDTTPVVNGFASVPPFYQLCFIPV
Method in brief: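 Light output is proportional to CYP2C19 activity: proluciferin substrate is converted to luciferin, then detected by a luciferin detection reagent that also stops the 1 h, 37C NADPH-driven reaction. Ketoconazole serves as positive control.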

[16] = target: Cytochrome P450 3A4 (Homo sapiens) (UniProt P08684); assay: Cytochrome P450 Family 3 Subfamily A Member 4 (CYP3A4) small molecule antagonists: luciferase reporter qHTS assay (AID 1671201)
Cytochrome P450 3A4 (Homo sapiens), sequence (P08684 whole entry, looked up): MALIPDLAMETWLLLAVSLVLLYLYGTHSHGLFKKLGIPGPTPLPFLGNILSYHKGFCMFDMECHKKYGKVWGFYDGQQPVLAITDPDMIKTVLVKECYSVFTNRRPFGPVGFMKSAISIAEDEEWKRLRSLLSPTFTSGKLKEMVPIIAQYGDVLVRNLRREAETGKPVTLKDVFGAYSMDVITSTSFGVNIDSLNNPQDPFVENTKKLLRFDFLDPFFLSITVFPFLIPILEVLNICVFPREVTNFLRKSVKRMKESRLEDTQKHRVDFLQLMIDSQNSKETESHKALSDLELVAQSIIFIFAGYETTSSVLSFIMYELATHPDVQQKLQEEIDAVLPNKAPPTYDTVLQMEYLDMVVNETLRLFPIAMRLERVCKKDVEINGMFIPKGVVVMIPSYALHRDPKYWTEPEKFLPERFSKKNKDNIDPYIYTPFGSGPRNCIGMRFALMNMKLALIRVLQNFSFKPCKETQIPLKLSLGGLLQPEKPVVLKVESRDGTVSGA
Method in brief: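 Luminescent readout (RLU) proportional to CYP3A4 activity, from luciferin generated off a proluciferin substrate. Enzyme–substrate mix plus compound 10 min at room temp, NADPH regeneration 1 h, detection reagent 20 min.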

| SMILES | Potency [1] | Potency [2] | Potency [3] | outcome [4] | Potency [5] | Potency [6] | max activation [7] | Potency [8] | Potency [9] | Potency [10] | Potency [11] | Potency [12] | Potency [13] | outcome [14] | Potency [15] | Potency [16] |
| --- | --- | --- | --- | --- | --- | --- | --- | --- | --- | --- | --- | --- | --- | --- | --- | --- |
| CCCc1cc(C(N)=S)ccn1 | inactive | inactive | inactive | inactive | inactive | inactive | 0.144% (inactive) | inactive | inactive | inactive | inactive | inactive | inactive | – | – | – |
| CN(C)CCCSc1ccccc1NC(=O)/C=C/c1ccccc1 | – | inactive | inactive | – | inactive | – | 2.69% (inactive) | inactive | – | 0.389 µM (active) | inactive | – | inactive | inactive | 38.9 µM (active) | inactive |
| FC1(F)C(F)(F)C(F)(F)C2(F)C(F)(F)C(F)(F)C(F)(F)C(F)(F)C2(F)C1(F)F (stereo not drawn) | inactive | inactive | inactive | inactive | inactive | inactive | -2.25% (inactive) | inactive | inactive | inactive | inactive | inactive | inactive | – | inactive | inactive |
| CCOc1ccc(C(=O)OCCN(CC)CC)cc1 | inactive | inactive | inactive | inactive | inactive | inactive | -2.52% (inactive) | inactive | inactive | 1.55 µM (active) | inactive | 27.5 µM (active) | inactive | – | inactive | inactive |
| NC(=O)c1cn(Cc2c(F)cccc2F)nn1 | inactive | inactive | inactive | inactive | inactive | inactive | -1.62% (inactive) | inactive | inactive | inactive | inactive | inactive | – | – | inactive | inactive |
| NS(=O)(=O)c1ccccc1Cl | inactive | inactive | inactive | inactive | inactive | inactive | – | – | – | inactive | inactive | – | inactive | – | inactive | – |
| CC(C)(O)C(=O)c1ccccc1 | – | inactive | inactive | – | inactive | inactive | – | – | – | inactive | inactive | – | inactive | inactive | 39.9 µM (active) | inactive |
| Cc1ccc(C#N)cc1 | – | inactive | inactive | inactive | inactive | inactive | – | – | – | – | – | – | inactive | inactive | 34.4 µM (active) | inactive |
| CCOC(=O)c1c(C)n(C)c2ccc(O)cc12 | – | inactive | inactive | inactive | inactive | – | -1.63% (inactive) | inactive | inactive | – | – | 0.512 µM (active) | inactive | inactive | 7.76 µM (active) | – |
| C[C@H]1C[C@@H](O)CC(C)(C)C1 | – | inactive | inactive | – | inactive | inactive | – | – | – | inactive | inactive | inactive | inactive | inactive | inactive | inactive |
| NC(=O)c1ccc(N)cc1 | inactive | inactive | inactive | inactive | inactive | inactive | – | – | – | inactive | inactive | inactive | – | – | inactive | – |
| Cc1nc2c([nH]1)c(=O)n(C)c(=O)n2Cc1ccco1 | – | inactive | inactive | – | inactive | inactive | – | – | – | – | inactive | – | inactive | inactive | inactive | inactive |
| CCN(Cc1ccncc1)C(=O)C(CO)c1ccccc1 (stereo not drawn) | – | inactive | inactive | – | inactive | – | – | – | – | – | – | – | – | inactive | – | – |
| COC(=O)c1c(Cl)c(Cl)c(C(=O)OC)c(Cl)c1Cl | inactive | inactive | inactive | inactive | inactive | 21.7 µM (active) | – | – | – | inactive and 31.7 µM (active) | inactive | – | – | – | 28.3 µM (active) and 15.9 µM (active) | – |
| Cn1c(N)c(N=O)c(=O)n(C)c1=O | – | inactive | inactive | inactive | inactive | inactive | – | – | – | – | inactive | – | inactive | inactive | 58.2 µM (active) | – |
| CCOC(=O)Nc1ccc(NCc2ccc(F)cc2)nc1N | inactive | inactive | inactive | inactive | inactive | inactive | 1.97% (inactive) | inactive | – | 3.09 µM (active) | 6.17 µM (active) | inactive | – | – | 11 µM (active) | – |
| CCn1nc(C(=O)O)c(=O)c2cc3c(cc21)OCO3 | inactive | inactive | inactive | inactive | inactive | – | – | – | – | – | – | – | – | – | – | – |
| CCCCCOC(=O)CCCCC | – | inactive | inactive | inactive | inactive | inactive | – | – | – | – | inactive | inactive | inactive | inactive | inactive | inactive |
| N=C(N)c1ccc(OCCCOc2ccc(C(=N)N)cc2)cc1 | inactive | inactive | inactive | – | inactive | inactive | – | – | – | inactive | – | inactive | inactive | – | inactive | – |
| CCOC(=O)CC(C)=O | inactive | inactive | inactive | inactive | inactive | – | – | – | – | – | – | – | inactive | – | – | – |
| CO/N=C(/C(=O)N[C@@H]1C(=O)N2C(C(=O)OCOC(=O)C(C)(C)C)=C(C)CS[C@H]12)c1csc(N)n1 | inactive | inactive | inactive | inactive | inactive | inactive | – | – | – | – | 11 µM (active) | – | inactive | – | – | – |
| CCSC(=O)N(CC(C)C)CC(C)C | inactive | inactive | inactive | – | inactive | inactive | – | – | – | – | inactive | – | – | – | inactive | inactive |
| C1OCOCO1 | inactive | inactive | inactive | inactive | inactive | inactive | – | – | – | inactive | inactive | – | inactive | – | inactive | inactive |
| O=c1[nH]c(=O)n([C@H]2C[C@H](O)[C@@H](CO)O2)cc1I | – | inactive | inactive | inactive | inactive | – | 6.42% (inactive) | – | – | inactive | inactive | – | inactive | – | inactive | inactive |
| CC(=O)OCC(=O)[C@@]1(O)CCC2C3CCC4=CC(=O)CC[C@]4(C)C3[C@@H](O)C[C@@]21C (stereo partly drawn) | inactive | inactive | inactive | – | inactive | inactive | – | – | – | – | – | inactive | inactive | – | inactive | inactive |
| CN1CCC(=C2c3ccccc3CC(=O)c3sccc32)CC1 | – | inactive | inactive | – | inactive | inactive | – | – | – | 2.45 µM (active) | inactive | inactive | inactive | – | 34.7 µM (active) | – |

Reference: PubChem BioAssay (Tox21)
